This is part of a sample that, as a whole, favours compounds with a hit. Of some 83,000 tested, about 20% had one in any assay.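 Percent growth is the endpoint: 0 to 100 indicates growth inhibition (40 means 60% inhibition), 0 means no net growth, and negative values indicate cell death.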 A number with no mark means an inactive call. Active and inactive are the calls of the source. Rule for the calls: active = growth percent below 10; inactive = the rest.

The assay concerns NCI/ADR-RES ovarian. The assay is described as follows: NCI-60 one-dose screen, 48 h (100 = growth as untreated, 0 = no growth, -100 = all killed). Particulars: 10 µM unless noted.
As to `C=CCn1c(C)nc2cc(Nc3nc(N4CCCC4)nc4ccccc34)ccc21`, the growth was 83.3%.
For `Cc1ccc(/C=C/c2c(C(=O)/C=C/c3ccc(Cl)cc3)c(C)nc3ccccc23)cc1` the value was -21.6% (active); for `COc1cc(/C=C/C(=O)c2cccc(-n3cc(-c4ccccc4)[nH]c3=O)c2)ccc1O`, 23.2%; for `C=CCOC1=CC(=O)c2ccccc2C1=O`, 60.1%.
With `Cn1cc(-c2csc(-c3ccccc3)n2)c2cccnc21` the figure was -27.8% [100 µM] (active).
With `c1ccc(-c2nc([P+](c3ccccc3)(c3ccccc3)c3ccccc3)c(N3CCOCC3)o2)cc1` the figure was 92.8%.
With `O=C(COc1ccc(/C=C2\Oc3ccccc3C2=O)cc1)Nc1nc2c(s1)CCCC2`, the growth is 78.8%.
With `COc1ccc(C2c3ccc4ccccc4c3Oc3nc(C)[nH]c(=O)c32)cc1` (stereo not drawn) the figure was 93.9%.
For `CN(C)c1ccc(-c2ccc3[nH]c(=O)nc(-c4ccccc4)c3c2)cn1`, the growth was 49.4%.
Consider `O=C1/C(=C\c2c[nH]c3ccccc23)c2ccccc2N1c1c(Cl)cccc1Cl`, for which the growth was -8.2% (active).
For `Cc1cc(/C=C\c2ccc3ccccc3[n+]2C)c(O)c2ncccc12` the value was 32.4%.
For `O=C1N=c2cc3c(cc2=C/C1=C/c1sc(=S)n(CCc2ccc(O)cc2)c1O)OCCO3` the value was 64.7%; for `N#Cc1nc(C#N)c(Sc2ccccc2)c(Sc2ccccc2)c1Sc1ccccc1`, 20.3%.
For `Cc1cc(NCCCCNc2ccnc3cc(Cl)ccc23)nc(Nc2ccc(C(=O)N3CCCC3)cc2)n1` the value was 94.8%; for `CC(C)CCC[C@@H](C)[C@H]1CC[C@H]2[C@@H](Nc3ccc(O)cc3)CCC[C@]12C`, 71.4%; for `O=C(c1ccccc1)c1c(/C=C/c2ccc(Cl)cc2)nc2ccccc2c1/C=C/c1cccs1`, 99.8%.
`CC(=O)n1c(-c2ccc(Cl)cc2)nc2c(c1=O)C(c1ccc(Cl)cc1)c1sc3c(Cl)cccc3c1O2` (stereo not drawn): the growth is -17.2% (active).
For the compound `CN1CCN(CCCOc2ccc3nc(Nc4ccc(F)c(F)c4)ccc3c2)CC1`, the growth was 70.6%.
With `CS(=O)c1cccc(-c2ccc3nc(N)n(-c4ccc(C(F)(F)F)cc4)c(=O)c3c2)c1` (stereo not drawn) the figure was 103%; with `COc1ccc2[nH]c(O)c(/C=c3/cc4c(c(-c5ccc(F)c(OC)c5)n3)=Nc3ccccc3-4)c2c1`, 32.7%; with `CC(=O)C(C)Cc1cc2c(cc1C)C(C)(C)CCC2(C)C` (stereo not drawn), 98.8%.
For `COc1cc(/C=C2\C(=O)ON=C2C)cc(OC)c1OC` the value was 100%; for `CCCCn1c(=O)c2c(nc3n2CCCN3CCc2ccc(OCC(=O)NCCN(CC)CC)cc2)n(CCCC)c1=O`, 60.7%; for `COc1cc2c(cc1-c1c(C)noc1C)ncc1nc(C3CCC(F)(F)CC3)n(C3CCC(OC(F)F)CC3)c12` (stereo not drawn), 47.4%.
In the case of `CCN(CCNc1ccc(C)c2sc3ccccc3c(=O)c12)CC(C)(C)O`, the growth was 70.9%.
As to `CCCCCCCCCCCCCCCCCCOc1ccccc1CC(=O)OCCC[N+](C)(C)C`, the growth was 100%.
With `COc1ccc(C(=NN=C(N)N)c2ccc(OC)cc2)cc1` the figure was 83.5%; with `Cc1c(C(=O)N[C@@H](Cc2ccccc2)C(=O)C(=O)NCCc2ccccc2)[nH]c2ccccc2c1=O`, 100%; with `CC1(c2ccccc2)NC(=O)N(NC(=O)CSc2nc(-c3cccs3)nc3ccccc23)C1=O` (stereo not drawn), 87.9%.
With `CCN(CC)Cc1cccc(C(=O)OC)c1` the figure was 102%; with `CCCCc1ccc(Nc2ccc(Nc3ccc(CCCC)cc3S(=O)(=O)O)c3c2C(=O)c2ccccc2C3=O)c(S(=O)(=O)O)c1`, 107%; with `O=C(Nc1ccc(Cl)cc1)Nc1ccc(Cl)c(C(F)(F)F)c1`, -37.1% (active).
`COc1cc(/C=N/Nc2ncc(-c3cc4cc5c(cc4o3)OCO5)s2)cc(OC)c1OC`: the growth was 26.3%.
Turning to `COc1ccc(-c2nc3c(N)c(CO)c(C)nc3o2)cc1`, the growth was 89.7%.
For `c1ccc(Nc2nc(-c3ccccn3)cs2)nc1` the value was -0.82% (active).
With `Cc1ccc(S(=O)(=O)Oc2cc(OS(=O)(=O)c3ccc(C)cc3)cc(OS(=O)(=O)c3ccc(C)cc3)c2)cc1` the figure was 95.6%.
With `COc1ccc(NC(=O)c2nc(-c3cc(OC)c(OC)c(OC)c3)n(-c3cccc4ccccc34)n2)cc1OC` the figure was 35.2%; with `COc1ccc(C2C(c3nn[nH]n3)=C(N)Oc3c2ccc2ccccc32)cc1` (stereo not drawn), 28.3%.

For the origin of these results see PubChem BioAssay (NCI).
